Data taken from PubChem BioAssay (Tox21).
Unmarked numbers belong to inactive results. Results filed as inconclusive are left out. A call without a number means that no potency is given here. Active and inactive are the calls of the source. Unless noted, calls follow the shape of the full dose curve.

How the values were obtained:
[1] = Nuclear factor erythroid 2-related factor 2/antioxidant responsive element (Nrf2/ARE) small molecule agonists: qHTS cell viability counter screen in human keratinocytes (AID 1919968; active = well fitted curve in the direction sought with a large enough effect in the repeat runs; an effect the other way counts as inactive or inconclusive; also: nearly all actives have a fitted effect of over 55% in size; also: potency is read from the fitted curve at half-maximal effect)
In short: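 Measured as CellTiter-Fluor fluorescence, this readout tracks cytotoxicity in the same wells as the ARE-luciferase screen. HaCaT reporter cells (1,500/well) received compounds after a 5 h pre-incubation and were exposed for 23 h.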

[2] = Nuclear factor erythroid 2-related factor 2/antioxidant responsive element (Nrf2/ARE) small molecule agonists: luciferase reporter gene qHTS assay in human keratinocytes (AID 1919969); also: nearly all actives have a fitted effect of over 35% in size
[3] = target: Gonadotropin-releasing hormone receptor (Homo sapiens) (UniProt P30968); experiment: Human gonadotropin-releasing hormone receptor (GnRHR) small molecule agonists, calcium flux assay in GnRHR-HEK293 cells (AID 1920063); also: nearly all actives have a fitted effect of over 35% in size
In short: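 Fluorescence kinetics (480 nm excitation, 540 nm emission; 3 min, 1 s steps) report calcium mobilisation in human GnRHR-HEK293 cells in agonist mode. Dye incubation: 1 h, 37 C.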

[4] = target: KiSS-1 receptor (Homo sapiens) (UniProt Q969F8); experiment: Human kisspeptin (KISS1R) small molecule agonists, calcium flux assay in KISS1R-HEK293 cells (AID 1920064; active = well fitted curve in the direction sought with a large enough effect in the repeat runs; an effect the other way counts as inactive or inconclusive)
In short: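 Measures KISS1R agonism through calcium-sensitive dye fluorescence in stably transfected HEK293 cells, read for 3 min after pin-tool compound delivery; 15-point titrations in triplicate.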

[5] = G protein-coupled receptor (GPCR) small molecule agonists, calcium flux assay: HEK293 wild type cell line counter screen (AID 1920065)
In short: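 Readout: fluorescence at 480 nm excitation/540 nm emission, sampled at 1 s intervals for 3 min. Cells had been cultured 18 h, then dye-loaded 1 h at 37 C before compound or ATP addition.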

[6] = p53 small molecule agonists, cell-based qHTS assay with human liver microsomes (AID 1963577);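 also: p53 response element beta-lactamase reporter cells with liver microsomes plus NADPH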
In short: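 With metabolic activation: human liver microsomes (0.5 mg/mL final) plus NADPH (0.5 mg/mL final) added alongside compounds to p53RE-bla cells; 16 h 37 C exposure; beta-lactamase read by LiveBLAzer fluorescence.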

[7] = p53 small molecule agonists, cell-based qHTS assay with rat liver microsomes (AID 1963578)
In short: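 Metabolic activation by rat liver microsomes and NADPH, each 0.5 mg/mL final, added right after compounds to p53RE-bla reporter cells (4,000/well, plated 5 h earlier). 16 h at 37 C, then LiveBLAzer substrate for 2 h at room temperature in the dark; fluorescence read-out.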

[8] = p53 small molecule agonists, cell-based qHTS assay with human liver microsomes: qHTS cell viability counter screen (AID 1963579); also: nearly all actives have a fitted effect of over 45% in size
In short: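 Metabolic activation used human liver microsomes and NADPH, both 0.5 mg/mL final, over 16 hours at 37 C on p53RE-bla cells (4,000/well). Cytotoxicity measured by CellTiter-Glo luminescence, 30 min at room temperature.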

[9] = p53 small molecule agonists, cell-based qHTS assay with rat liver microsomes: qHTS cell viability counter screen (AID 1963580); also: nearly all actives have a fitted effect of over 45% in size
In short: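 Viability is assessed in parallel with the p53 reporter read: HCT-116 p53RE-bla cells receive compounds plus rat microsomes and NADPH (0.5 mg/mL final apiece), incubate 16 h at 37 C, and then CellTiter-Glo luminescence is recorded.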

[10] = p53 small molecule agonists, cell-based qHTS assay: qHTS cell viability counter screen (AID 1963581); also: nearly all actives have a fitted effect of over 45% in size
In short: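 In the same plates used for the p53 bla reporter, HCT-116 cells given compounds for 16 h at 37 C received CellTiter-Glo; luminescence was recorded 30 min later at room temperature.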

[11] = p53 small molecule agonists, cell-based qHTS assay (AID 1963582; active = well fitted activation curve with a large enough effect in the signal ratio in the repeat runs, not every such curve was filed as active; the % refers to the signal ratio)
In short: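 Compounds are pin-transferred in DMSO onto p53RE-bla cells and incubated 16 h at 37 C. The B/G FRET beta-lactamase substrate is then applied for 2 h at RT and fluorescence recorded.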

[12] = target: 5-hydroxytryptamine receptor 2A (Homo sapiens) (UniProt P28223); experiment: 5-hydroxytryptamine receptor 2A (HTR2A) small molecule antagonists, cell-based qHTS assay (AID 1963586); also: nearly all actives have a fitted effect of over 45% in size
In short: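 Antagonist-mode intracellular calcium assay: DOI (4 nM) added after 5 min compound pre-incubation at room temperature to dye-loaded HTR2A-CHO cells. Fluorescence followed for 3 min, sampled every second.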

[13] = target: Muscarinic acetylcholine receptor M1 (Homo sapiens) (UniProt P11229); experiment: Cholinergic receptor muscarinic 1 (CHRM1) small molecule antagonists, cell-based qHTS assay (AID 1963588); also: nearly all actives have a fitted effect of over 40% in size
In short: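 CHRM1-CHO calcium-flux assay, antagonist mode. Cells were seeded 18 h, dye-loaded 1 h at 37 C and given compound for 5 min at RT, then acetylcholine was added at 50nM. FDSS fluorescence was read 3 min; 15 concentrations, three runs.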

[14] = target: Muscarinic acetylcholine receptor M1 (Homo sapiens) (UniProt P11229); experiment: Cholinergic receptor muscarinic 1 (CHRM1) small molecule agonists, cell-based qHTS assay (AID 1963589); also: nearly all actives have a fitted effect of over 35% in size
In short: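 Each compound was tested at 15 concentrations across three independent runs on dye-loaded CHO cells stably expressing human CHRM1, reading intracellular calcium fluorescence kinetically at 1 sec intervals.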

[15] = cAMP Responsive Elements (CRE) small molecule antagonists, cell-based qHTS assay (AID 1963591; active = well fitted inhibition curve with a large enough effect in the signal ratio in the repeat runs, not every such curve was filed as active; the % refers to the signal ratio)
In short: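 Inhibition of NKH477-driven (0.25 uM final) CRE-beta-lactamase signal in HEK293T cells, 3 h compound exposure at 37 °C, detected by FRET substrate fluorescence.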

[16] = target: Beta-2 adrenergic receptor (Homo sapiens) (UniProt P07550); experiment: Adrenergic beta2 receptor (ADRB2) small molecule antagonists, cell-based qHTS assay (AID 1963592); also: series mostly up to about 92 µM; nearly all actives have a fitted effect of over 50% in size
In short: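 Cells (CHO, stable ADRB2 overexpression) incubated 18-20hr at 37C; compounds added from DMSO; agonist mix (1nM isoproterenol, 100uM IBMX, 25uM Ro-20-1724) added; 0.5hr RT; d2-cAMP and anti-cAMP-cryptate added; 1hr RT; 665/615 nm read.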

[17] = target: D(2) dopamine receptor (Homo sapiens) (UniProt P14416); experiment: Dopamine D2 receptor (DRD2) small molecule antagonists, cell-based qHTS assay (AID 1963595; active = well fitted inhibition curve with a large enough effect in the signal ratio in the repeat runs, with a control signal flat; the % refers to the signal ratio)
In short: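 HEK293 cells stably expressing DRD2, preincubated with 0.1 mM Ro20-1724 and compounds 10 min, were stimulated with 200 nM NKH477 plus 12 nM quinpirole for 30 min at room temperature; cAMP measured by HTRF (665/620 nm).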

[18] = target: 5-hydroxytryptamine receptor 2A (Homo sapiens) (UniProt P28223); experiment: 5-hydroxytryptamine receptor 2A (HTR2A) small molecule agonists, cell-based qHTS assay (AID 1963587); also: nearly all actives have a fitted effect of over 30% in size; also: potency is read from the fitted curve at half-maximal effect
In short: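 CHO cells stably expressing human HTR2A, plated 18 h, loaded with calcium dye 1 h at 37 C. Agonist mode: compounds added and intracellular calcium fluorescence recorded kinetically for 2 min at 1 sec intervals.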

[19] = target: D(2) dopamine receptor (Homo sapiens) (UniProt P14416); experiment: Dopamine D2 receptor (DRD2) small molecule agonists, cell-based qHTS assay (AID 1963594); also: nearly all actives have a fitted effect of over 35% in size
In short: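 HEK293 cells stably expressing human DRD2, pre-treated with PDE inhibitor Ro20-1724 (0.1 mM final) and compound 10 min at room temperature, then stimulated with NKH477 (200nM […]) for 30 min. cAMP read by HTRF (665/620 nm).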

[20] = cAMP Responsive Elements (CRE) small molecule agonists, cell-based qHTS assay (AID 1963590)
In short: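 Cell line: CRE-bla HEK 293T; medium DMEM/10% dialyzed FBS/0.1 mM NEAA/1 mM pyruvate/25 mM HEPES; 3 h compound exposure; beta-lactamase FRET readout after 2 h substrate loading at RT.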

Gonadotropin-releasing hormone receptor (Homo sapiens), sequence (P30968 whole entry, looked up): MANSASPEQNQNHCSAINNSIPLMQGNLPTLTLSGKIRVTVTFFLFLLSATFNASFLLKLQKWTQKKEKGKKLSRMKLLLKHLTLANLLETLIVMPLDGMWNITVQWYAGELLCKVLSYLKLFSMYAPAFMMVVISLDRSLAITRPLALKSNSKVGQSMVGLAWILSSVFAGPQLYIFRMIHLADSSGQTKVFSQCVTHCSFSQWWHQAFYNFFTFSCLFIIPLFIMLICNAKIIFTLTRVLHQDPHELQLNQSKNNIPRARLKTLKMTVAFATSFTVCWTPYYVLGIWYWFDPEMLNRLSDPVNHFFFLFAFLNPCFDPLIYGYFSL
KiSS-1 receptor (Homo sapiens), sequence (Q969F8 whole entry, looked up): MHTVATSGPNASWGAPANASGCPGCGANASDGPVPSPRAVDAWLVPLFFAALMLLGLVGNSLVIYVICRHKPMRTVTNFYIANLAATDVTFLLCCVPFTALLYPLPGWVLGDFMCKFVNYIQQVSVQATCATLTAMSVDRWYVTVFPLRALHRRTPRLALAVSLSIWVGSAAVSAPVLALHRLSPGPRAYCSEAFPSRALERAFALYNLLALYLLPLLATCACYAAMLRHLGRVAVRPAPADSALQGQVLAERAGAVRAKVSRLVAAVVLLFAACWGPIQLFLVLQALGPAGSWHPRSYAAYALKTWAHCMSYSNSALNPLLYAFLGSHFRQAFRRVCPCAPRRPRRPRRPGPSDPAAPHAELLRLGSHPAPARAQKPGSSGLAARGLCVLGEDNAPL
5-hydroxytryptamine receptor 2A (Homo sapiens), sequence (P28223 whole entry, looked up): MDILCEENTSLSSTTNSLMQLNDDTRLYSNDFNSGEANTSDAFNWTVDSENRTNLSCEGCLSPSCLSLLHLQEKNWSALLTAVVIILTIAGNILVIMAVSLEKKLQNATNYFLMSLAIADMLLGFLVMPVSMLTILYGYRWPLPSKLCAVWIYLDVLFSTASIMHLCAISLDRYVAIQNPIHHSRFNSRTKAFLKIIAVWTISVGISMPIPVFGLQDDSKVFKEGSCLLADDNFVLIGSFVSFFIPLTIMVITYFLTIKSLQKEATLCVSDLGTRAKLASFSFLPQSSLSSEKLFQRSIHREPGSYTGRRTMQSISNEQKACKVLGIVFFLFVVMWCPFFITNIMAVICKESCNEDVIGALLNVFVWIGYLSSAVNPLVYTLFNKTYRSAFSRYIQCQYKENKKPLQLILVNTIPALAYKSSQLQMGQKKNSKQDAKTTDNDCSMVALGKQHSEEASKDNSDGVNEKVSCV
D(2) dopamine receptor (Homo sapiens), sequence (P14416 whole entry, looked up): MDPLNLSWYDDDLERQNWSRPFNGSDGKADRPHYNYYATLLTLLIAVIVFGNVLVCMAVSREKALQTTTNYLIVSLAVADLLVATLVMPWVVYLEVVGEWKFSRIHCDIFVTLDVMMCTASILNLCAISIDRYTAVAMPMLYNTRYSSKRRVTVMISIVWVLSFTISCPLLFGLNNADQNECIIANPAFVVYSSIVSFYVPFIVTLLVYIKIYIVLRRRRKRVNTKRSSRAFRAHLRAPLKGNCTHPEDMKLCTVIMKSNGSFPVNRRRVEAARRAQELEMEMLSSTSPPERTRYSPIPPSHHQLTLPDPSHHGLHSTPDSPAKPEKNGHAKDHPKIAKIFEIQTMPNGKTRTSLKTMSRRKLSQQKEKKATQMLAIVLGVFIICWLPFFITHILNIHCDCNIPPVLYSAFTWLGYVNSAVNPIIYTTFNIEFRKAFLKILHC
Beta-2 adrenergic receptor (Homo sapiens), sequence (P07550 whole entry, looked up): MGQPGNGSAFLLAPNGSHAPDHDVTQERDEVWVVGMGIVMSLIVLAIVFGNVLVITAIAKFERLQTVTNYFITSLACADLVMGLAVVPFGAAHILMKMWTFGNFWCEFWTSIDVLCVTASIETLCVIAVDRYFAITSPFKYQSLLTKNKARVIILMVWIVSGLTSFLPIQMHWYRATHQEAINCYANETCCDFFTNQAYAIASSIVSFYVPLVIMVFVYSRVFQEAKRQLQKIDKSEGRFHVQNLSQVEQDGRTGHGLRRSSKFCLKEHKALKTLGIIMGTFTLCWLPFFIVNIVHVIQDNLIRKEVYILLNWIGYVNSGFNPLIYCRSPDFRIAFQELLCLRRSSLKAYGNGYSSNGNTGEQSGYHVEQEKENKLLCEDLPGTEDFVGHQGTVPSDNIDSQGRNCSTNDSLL
Muscarinic acetylcholine receptor M1 (Homo sapiens), sequence (P11229 whole entry, looked up): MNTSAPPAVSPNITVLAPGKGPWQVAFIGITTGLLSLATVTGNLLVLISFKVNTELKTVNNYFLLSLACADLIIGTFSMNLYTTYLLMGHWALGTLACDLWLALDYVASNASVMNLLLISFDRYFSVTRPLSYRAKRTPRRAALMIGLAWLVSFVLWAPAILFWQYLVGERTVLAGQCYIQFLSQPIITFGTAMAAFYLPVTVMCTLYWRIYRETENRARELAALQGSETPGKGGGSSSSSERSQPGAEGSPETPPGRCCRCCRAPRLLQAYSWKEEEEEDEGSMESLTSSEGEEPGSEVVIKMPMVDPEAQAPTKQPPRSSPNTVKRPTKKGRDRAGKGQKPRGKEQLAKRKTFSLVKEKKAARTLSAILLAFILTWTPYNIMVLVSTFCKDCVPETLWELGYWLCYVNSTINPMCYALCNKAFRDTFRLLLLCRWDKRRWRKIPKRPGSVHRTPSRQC

Structure (SMILES) | Potency [1] | Potency [2] | Potency [3] | Potency [4] | Potency [5] | Potency [6] | Potency [7] | Potency [8] | Potency [9] | Potency [10] | Potency [11] | Potency [12] | Potency [13] | Potency [14] | Potency [15] | Potency [16] | Potency [17] | Potency [18] | Potency [19] | Potency [20]
CCC(OC(C)=O)C(CC(C)NC)(c1ccccc1)c1ccccc1 (centres undefined) | 54.9 µM (active) | inactive | inactive | inactive | inactive | inactive | inactive | inactive | inactive | inactive | inactive | inactive | inactive | inactive | inactive | inactive | inactive | – | – | –
CCC1COC(Cn2cncn2)(c2ccc(Cl)cc2Cl)O1 (centres undefined) | inactive | inactive | inactive | inactive | inactive | inactive | inactive | inactive | inactive | inactive | inactive | inactive | inactive | inactive | – | – | inactive | inactive | inactive | –
CC(C)(Cl)[N+](=O)[O-] | inactive | inactive | inactive | inactive | inactive | inactive | inactive | inactive | inactive | inactive | inactive | inactive | inactive | inactive | – | inactive | inactive | inactive | – | inactive
O=c1[nH]c2cc(Cl)ccc2n1C1CCNCC1 | inactive | inactive | inactive | inactive | inactive | inactive | inactive | inactive | inactive | inactive | inactive | inactive | inactive | inactive | – | – | inactive | inactive | inactive | inactive
NC1CCC(CC2CCC(N)CC2)CC1 (centres undefined) | 23.9 µM (active) | inactive | inactive | inactive | inactive | inactive | inactive | inactive | inactive | inactive | inactive | inactive | inactive | inactive | – | inactive | inactive | 19.2 µM (active) | inactive | inactive
COc1ccc2c(c1OC)CN1CCc3cc4c(cc3C1C2)OCO4 (centres undefined) | inactive | inactive | inactive | inactive | inactive | inactive | inactive | inactive | inactive | inactive | inactive | inactive | inactive | inactive | inactive | – | inactive | inactive | – | –
O=C(O)C(Br)CBr (centres undefined) | inactive | inactive | inactive | inactive | inactive | inactive | inactive | inactive | inactive | inactive | inactive | inactive | inactive | inactive | – | inactive | inactive | inactive | inactive | inactive
BrCBr | inactive | inactive | inactive | inactive | inactive | inactive | inactive | inactive | inactive | inactive | inactive | inactive | inactive | inactive | inactive | inactive | inactive | inactive | – | inactive
N#Cc1ccc(N(CC(N)=O)CC(F)(F)F)cc1C(F)(F)F | inactive | inactive | inactive | inactive | inactive | inactive | inactive | inactive | inactive | inactive | inactive | inactive | inactive | inactive | inactive | inactive | inactive | inactive | – | inactive
N[C@@H]1C[C@H]1c1ccccc1 | inactive | inactive | inactive | inactive | inactive | inactive | inactive | inactive | inactive | inactive | inactive | inactive | inactive | inactive | – | inactive | inactive | 8.49 µM (active) | inactive | inactive
II | inactive | inactive | inactive | inactive | inactive | inactive | inactive | inactive | inactive | inactive | inactive | inactive | inactive | inactive | inactive | – | – | – | inactive | inactive
CN/C(=N\[N+](=O)[O-])NCc1cnc(Cl)s1 | inactive | inactive | inactive | inactive | inactive | inactive | inactive | inactive | inactive | inactive | inactive | inactive | inactive | inactive | – | inactive | inactive | inactive | inactive | inactive
C[C@]12CC[C@H]3[C@@H](CCC4=CC(=O)CC[C@@]43C)[C@@H]1CC[C@@H]2C(=O)O | inactive | inactive | inactive | inactive | inactive | inactive | inactive | inactive | inactive | inactive | inactive | inactive | inactive | inactive | – | inactive | inactive | inactive | – | –
CC(C)[C@@H](Nc1ccc(C(F)(F)F)cc1Cl)C(=O)OC(C#N)c1cccc(Oc2ccccc2)c1 (some centres undefined) | inactive | inactive | inactive | inactive | inactive | inactive | inactive | inactive | inactive | inactive | inactive | inactive | inactive | inactive | inactive | inactive | – | inactive | inactive | –
CC(Cl)(Cl)Cl | inactive | inactive | inactive | inactive | inactive | inactive | inactive | inactive | inactive | inactive | inactive | – | – | – | inactive | inactive | inactive | – | inactive | inactive
